This is one part of a sample in which hits are shown more often than they occur.
Pf Dd2 inh = blocks in vitro growth of P. falciparum Dd2. P. falciparum Dd2 growth, SYBR Green, 72 h. Potency, µM (doses to about 28.9 µM), without a hit: at the highest dose activity, negative = inhibition, most hits filed as inhibitors. 120,000 tested, 4.3% active. AID 1347417; active = well fitted inhibition curve with a large enough effect;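 also: plate controls were DMSO vehicle for no effect and reference drug for full effect; nearly all actives have a fitted effect of over 65% in size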
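Infected erythrocytes (Dd2, 0.3% parasitemia, 2.5% hematocrit final) are added to compound in RPMI-1640/Albumax II medium, grown 72 h at 37C in low oxygen, then lysed with saponin/Triton-X containing SYBR Green and read by fluorescence.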
* = called active by the depositor; i = inactive; [ ] = remark or other dose. Potency is read from the fitted curve at half-maximal effect.

SMILES | Pf Dd2 inh
O=C(Cn1ccn2nc(-c3ccc(F)cc3)c(CO)c2c1=O)NCc1ccccc1Cl | i
OC1CCOC2(CCN(Cc3ccc[nH]3)CC2)C1 (stereo not given) | 5%
Clc1ccc(-c2nnc3n2CCN(Cc2cncs2)C3)cc1 | -4%
O=C(Nc1ccc2c(c1)CCC2)c1nnn2c1COC(c1ccc(F)cc1)C2 (stereo not given) | -16%
CC(=O)Nc1ccc(C(=O)N[C@@H]2CCOC[C@H]2OCc2ccccn2)cc1 | -8%
COc1ccc(N2CCN(C(=O)c3ccc4c(c3)N(Cc3cc(C)ccc3C)C(=O)c3ccccc3S4=O)CC2)cc1 (stereo not given) | -17%
O=C(Cc1ccsc1)N1CCCC(Cc2nc(C3CCOCC3)no2)C1 (stereo not given) | -23%
Cc1cccc(CN2CCN(C(=O)c3cnc4ccccn4c3=O)CC2=O)c1 | -3%
COc1ccc(C2Cn3nnc(C(=O)N4CCC(C(=O)NCCc5ccccc5)CC4)c3CO2)cc1 (stereo not given) | -13%
CCc1cccc(NC(=O)Cn2cc(C(=O)c3ccncc3)c(=O)c3cc(C)c(C)cc32)c1 | 10µM*
COc1ccc(CC(=O)N[C@@H]2c3ccccc3C3(CCNCC3)[C@H]2OC)cc1 | 7%
Cc1ccc(NC2=N[C@H]3[C@@H](O)[C@H](O)C[C@H](C(=O)N(C)Cc4ccccc4)[C@H]3S2)cc1 | -5%[44.1 µM]
COc1ccc(-c2coc3c2c(C)cc2oc(=O)c(C)c(C)c23)cc1 | -18%
CCOC(=O)N1CCC(NC(=O)c2cnn(-c3cccc(Cl)c3C)c2C2CCN(C(=O)OC(C)(C)C)CC2)CC1 | i
COc1cccc(CC(=O)NC2CCN(C(=O)N3CC4CC(C3)[C@H]3CCCC(=O)N3C4)CC2)c1 (stereo not given in full) | 30%
O=C(C1CCc2nnc(-c3ccc(Cl)nc3)n21)N1CCCC1 (stereo not given) | -2%
O=c1oc2ccc(Br)cc2cc1-c1csc(-c2ccccc2)n1 | 23%
O=C1CCN(C(=O)C2CCCCC2)CCCC(c2nc(-c3cccnc3)no2)CCN1 (stereo not given) | -13%
CC(C)CCN1CC[C@H](c2nc3ccccc3[nH]2)C1 | i
Cc1ccc(-n2c(SCC(=O)Nc3ccc4c(c3)OCO4)nc3c([nH]c4ccccc43)c2=O)cc1 | 10µM*
O=C(NCCSc1c(-c2ccc(Br)cc2)[nH]c2ccccc12)c1ccc(S(=O)(=O)N2CCOCC2)cc1 | 5.6µM*
COCCNC(=O)CCCN1C(=O)COc2ccc(C(=O)COc3cc(C)ccc3Cl)cc21 | -13%
O=C(Cc1ccccc1)N1CCNc2cnc(Nc3ccccc3)nc2C1 | -20%[44.1 µM]
O=C(N[C@H](c1ccccn1)C1CC(O)C1)C1(c2ccc(Cl)cc2)CCC1 (stereo not given in full) | -25%
COc1ccc(C(=O)NC(c2ccc(Cl)cc2)c2cc(Cl)c3cccnc3c2O)cc1 (stereo not given) | 2.8µM*
SMILES | Pf Dd2 inh
CC(C)NC(=O)N1CCC(N2CC(OCC3CC3)C23CCCCC3)CC1 (stereo not given) | -18%
O=C(COc1ccccc1)N1CCC(c2noc(-c3ccncc3)n2)C1 (stereo not given) | 16%[5.79 µM]
CCc1ccc(NC(=O)C2CCC(CNS(=O)(=O)c3ccc4c(c3)CC(C)N4C(C)=O)CC2)cc1 (stereo not given) | 10µM*
O=C(c1ccccc1F)N1CCc2nc(-c3ccc(Cl)cc3)nc(-c3ccccc3)c2C1 | i
Cn1cc(CNC(=O)C[C@@H]2C[C@H]3O[C@H](CNC(=O)N4CCOCC4)[C@@H](O)[C@H]3O2)cn1 | -27%[44.1 µM]
COC(=O)CNC(=O)c1nc(-c2ccc(F)cc2)c2ccccn12 | -12%[44.1 µM]
CCOc1cccc2sc(NC(=O)c3ccc(S(=O)(=O)N4CCCCC4C)cc3)nc12 (stereo not given) | -7%
COc1ccc(CNC(=O)C[C@@H]2c3nc(NC(=O)c4c(F)cccc4F)sc3C[C@@H]3[C@](C)(CO)[C@H](O)CC[C@]32C)cc1 | 7.9µM*
Cc1ccccc1CN1Cc2nc(-c3cnn(Cc4ccccc4)c3)ccc2OCC1=O | -40%[44.1 µM]
COC[C@@H]1CN(C(=O)c2cc[nH]c(=O)c2)C[C@H]1c1ccncc1 | i
CCc1noc([C@@H]2CC(F)(F)CN2C(=O)CCc2c(C)noc2C)n1 | 22%
CCOc1ccc(CN2CCc3nc(Nc4ccc(OC)cc4OC)ncc3C2)cc1 | i
O=C(Cn1nnc(-c2ccc(Cl)cc2)n1)NCc1ccc(F)cc1 | -4%
OCC1(CN2CCCC2)CCN(Cc2ccc3ccccc3c2)CC1 | 6.3µM*
CCC(CC)N1C[C@@H](CO)[C@H](c2nc(CCOC)no2)C1 | 18%
Fc1ccc(CCC2CCCNC2)cc1F (stereo not given) | 7.1µM*
Cc1ccc(-n2c(-c3ccco3)nc3c(cnn3-c3ccccc3C)c2=O)cc1 | i
CCOc1ccc(C(=O)Nc2c(C(=O)N3CCN(c4ccccc4F)CC3)oc3ccccc23)cc1 | -9%
CCCc1ccc2oc(C(=O)N(C)CCC3CCCCO3)c(C)c2c1 (stereo not given) | 10µM*
CC(=O)c1cc2c(cc1N/C(=N/S(=O)(=O)c1ccc(C)cc1)c1ccccc1)OCO2 | -24%
Cn1cnc([S+](=O)([O-])NC2CCN(C(=O)N3CC4CC(C3)[C@H]3CCCC(=O)N3C4)CC2)c1 (stereo not given in full) | 13%
CCCCNC(=O)CCC(=O)NNc1nc2ccccc2c2nc(-c3ccccc3)nn12 | -21%
O=c1cc(N2CCOCC2)oc2c(NC3CCOCC3)nccc12 | -19%[44.1 µM]
CCCN1CCN(CCCNC(=O)c2cc3c(=O)[nH]c4ccccc4c3s2)CC1 | 13µM*
COc1ccc(-c2nc3cc(C)ccc3cc2CN2CCN(C)C(CCO)C2)cc1 (stereo not given) | 10µM*
SMILES | Pf Dd2 inh
O=C(Cc1ccc(Cl)cc1)N1CCC(n2cc(-c3nc(-c4ccccc4)no3)nn2)CC1 | 2µM*
CCc1ccc(CNC(=O)[C@@]23CCCC[C@H]2N(C)C(=O)CC3)cc1 | -23%
Cc1ccc(C(=O)N2CCC3(CC2)N=C(c2cccc(Br)c2)NO3)cc1 | -8%
NS(=O)(=O)c1ccc(CCNc2nc3c(-c4cccc(F)c4)nnn3c3ccc(Cl)cc23)cc1 | 11µM*
CS(=O)(=O)N1CCCC1C(=O)Nc1ccc(-c2cccc(F)c2)cc1 (stereo not given) | -1%
Cc1cccc(CN2CCc3c(n(Cc4cccnc4)n(-c4ccccc4)c3=O)C2)n1 | 5%[44.1 µM]
O=C1NC(=NC2CCCCC2)C2(CCN(CC3CCCCC3)CC2)N1c1cc(F)cc(F)c1 | 10%
Cc1cc2nc3n(c(=O)c2n1CC(=O)NC(C)CCc1ccccc1)CCCCC3 (stereo not given) | i
COc1cc(Cl)c(C)cc1NC(=O)Cn1ccn2nc(-c3ccccc3)c(CO)c2c1=O | -9%
COC(=O)CN1C(=O)[C@@H]2C[C@@H](O)CN2C2(CN(Cc3ccc(OC)cc3)C2)C1=O | 42%[44.1 µM]
CCOc1ccccc1C(=O)NCc1nnc2c(-c3nc(C4CC4)no3)cccn12 | 3.2µM*
COc1cccc(S(=O)(=O)N2CCC3(CC2)CC(CC(=O)NC2CC2)CCO3)c1 (stereo not given) | 21%
COCCNC(=O)c1nc(-c2cccc(C(F)(F)F)c2)c2ccccn12 | i

Bioassay records as filed in PubChem.
